The source made the active and inactive calls. No stated cut-off is given here; in the data, active means inhibition above about 65%; inactive means the rest.

The subject of this test is Antitargets. Briefly: Fam108b inhibition by ABPP, late-stage follow-up, biochemical, gel-based ABPP, recombinant soluble Fam108b, HTS hits, complex proteome (AID 588651).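 Further: Fam108b spiked into mouse brain membrane proteome; tested at 20 µM.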 The conditions noted are these: FP-rhodamine labeling in proteome.
As for `COc1cc2cc(C(=O)NN=Cc3ccccc3Cl)[nH]c2cc1OC`, the result was inactive.
Take `Cc1ccnc(N=Cc2nc(-c3ccccc3Br)oc2O)c1`: the outcome was inactive.
On to `CCOc1cc(/C=C2\C(=O)N(c3nc(-c4ccc(Br)cc4)cs3)N=C2c2ccccc2)ccc1O`, for which the result was active.
Regarding `Cc1ccc(S(=O)(=O)/N=C2\C=C(Nc3cccc(C(=O)O)c3)C(=O)c3ccccc32)cc1`, the result was inactive.
For `Oc1cccc2cc3cccc(O)c3c(O)c12` the value was “active”.
For `Cc1cc(NN=Cc2c(O)ccc3ccccc23)nc(-c2ccccc2O)n1` the value was “inactive”; for `Cc1ccc(S(=O)(=O)Nc2ccccc2C(=O)Nc2nc(-c3ccc(F)cc3)cs2)cc1`, “inactive”.
As to `Cc1nc2scc(-c3ccccc3)c2c(=O)o1`, the result was inactive.
Take `Brc1csc(C=NNc2nc3ccccc3s2)c1`: the outcome was inactive.
As to `O=C(Nc1ccc(N2CCCC2)c(S(=O)(=O)Nc2cccc(C(F)(F)F)c2)c1)c1cccs1`, the result was inactive.
For the compound `O=C(Nc1ccc(-c2csc(Nc3ccccc3)n2)cc1)c1cc([N+](=O)[O-])cc(C(F)(F)F)c1`, the outcome was inactive.
As to `O=C1NC(=S)/C(=C\c2ccc(-c3ccccc3Cl)o2)S1`, the result was inactive.
On to `COc1ccc(-c2csc3nc(-c4ccccc4F)oc(=O)c23)cc1`, for which the outcome was inactive.
`Cc1[nH]c2ccccc2c1C=NNC(=O)c1cccc(S(=O)(=O)Nc2cccc(C(F)(F)F)c2)c1`: the outcome was inactive.
For `COc1cc2c(cc1NC(=S)Nc1cccc(C(F)(F)F)c1)oc1ccccc12`, the outcome was inactive.
Turning to `COc1cc2c(cc1NC(=O)Nc1ccccc1)oc1ccccc12`, the outcome was inactive.
Take `COc1ccc(/C=C/C(=O)OCC(=O)Nc2cccc(Oc3ccccc3)c2)c(OC)c1`: the outcome was inactive.
Take `COc1ccc(-c2csc3nc(-c4ccccc4OC)oc(=O)c23)cc1`: the result was inactive.
With `Brc1ccc(-c2csc(Nc3nc(-c4ccc(Br)cc4)cs3)n2)cc1` the entry was “inactive”; with `Oc1ccc(C=NNc2ccnc3cc(Cl)ccc23)cc1O`, “inactive”; with `COc1ccc(S(=O)(=O)/N=C2\C=C(Nc3ccc(O)cc3)C(=O)c3ccccc32)cc1`, “inactive”.
For the compound `CCc1cc(C(Cc2ccc3ccccc3n2)=NO)c(O)cc1O`, the result was active.
With `COc1ccc(/C=C2\SC(=S)N(CC(=O)OCC(=O)Nc3cc(Cl)cc(Cl)c3)C2=O)cc1` the entry was “inactive”; with `Cc1ccccc1NC1=C/C(=N\S(=O)(=O)c2cccs2)c2ccccc2C1=O`, “inactive”; with `Cc1cc(C)nc(SCc2ccc(C(=O)NN=Cc3cccc(O)c3O)cc2)n1`, “active”.
For `Nc1c(S(=O)(=O)c2cccc(Cl)c2)c2nc3ccccc3nc2n1N=Cc1ccc(O)c(O)c1` the value was “inactive”; for `Cc1ccc(S(=O)(=O)N=C2C=C(Sc3ncn[nH]3)C(=O)c3ccccc32)cc1`, “inactive”; for `O=S(=O)(c1cc(O)ccc1O)c1cccc2c(S(=O)(=O)c3cc(O)ccc3O)cccc12`, “inactive”.
Regarding `Oc1nc(Nc2cccc(Cl)c2)sc1/C=C1\C=Nc2ccccc21`, the result was active.
With `Nc1cc(C(=O)O)c(N)c2c1C(=O)c1ccccc1C2=O` the entry was “inactive”.
With `Oc1ccc(C=NNc2ccnc3cc(Cl)ccc23)c(O)c1O`, the outcome was active.
Consider `CCCCCCCCCCCCCCCC[n+]1ccc(C=NO)cc1`, for which the outcome was inactive.
`Cn1c(O)c(C=NNC(=O)c2cc3ccccc3cc2O)c2ccccc21`: the outcome was inactive.
With `CC1(C)CC(=O)C2=C(C1)c1c(ccc3ccccc13)NC2c1cc([N+](=O)[O-])cc([N+](=O)[O-])c1O` (centres undefined) the entry was “inactive”.

Source of the values: PubChem BioAssay AID588651 (The Scripps Research Institute Molecular Screening Center, 2011).
